An excerpt weighted towards active compounds, which were near 4.6% of everything screened.
tim10-1 inh: growth inhibitors of tim10-1 mutant yeast, primary screen, luminescence, uHTS; hit rate 2.2% among 330,000; inhibition, % at 20 µM; S. cerevisiae tim10-1 ts strain growth, BacTiter-Glo, 24 h; AID 463190, 2010;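 active = inhibition of at least 40%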;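 also: mutant grown at 25 °C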
tim23-1 inh: growth inhibitors of tim23-1 mutant yeast, primary screen, luminescence, uHTS; S. cerevisiae tim23-1 growth, BacTiter-Glo luminescence, 24 h; inhibition, % at 20 µM; hit rate 1.3% among 330,000; AID 463212, 2010;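 active = growth inhibition of the mutant yeast at or above 50%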;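 also: temperature-sensitive mutant grown at 25 °C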
SKKanGAS inh: S. pyogenes SKKanGAS growth inhibitors in kanamycin, primary screen, streptokinase expression inhibitor project, SKKanGAS strain, BacTiter-Glo luminescence; AID 1662, 2009; inhibition, % at 7.5 µM; 6 h; hit rate 1.3% among 300,000;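 active = mean replicate score, as percent of positive control median, at least 50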;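 also: strain carries kanamycin resistance gene driven by streptokinase promoter and grows in 40 µg/ml kanamycin; loss of luminescence reflects streptokinase promoter inhibition or plain growth inhibition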
TIM10 inh: growth inhibitors of isogenic TIM10 control yeast, primary screen, counter-screen for tim10-1 yeast inhibitor project, luminescence, uHTS. S. cerevisiae TIM10 strain growth, BacTiter-Glo luminescence, 24 h. hit rate 1.4% among 330,000. inhibition, % at 10 µM. AID 463195, 2010;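 active = inhibition of 40% or more at the single tested concentration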;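 also: wild-type TIM10 isogenic control strain grown at permissive 25 °C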
PfHsp90 set2: growth inhibition of PfHsp90-expressing yeast, primary screen, antimalarial PfHsp90 inhibitor project, S. cerevisiae, BacTiter-Glo luminescence, single point, set 2. BacTiter-Glo ATP, 48 h; yeast lacking PDR1 and PDR3 efflux regulators. inhibition, % at 9.4 µM. hit rate 0.32% among 310,000;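 active = every replicate shows inhibition above about 80%, whatever the replicate mean, limit read from the data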
NALP3 yeast inh: NALP3 inflammasome inhibitors in reconstituted yeast, primary screen, luminescence, uHTS; hit rate 0.39% among 330,000; Yeast reconstituted NLRP3/ASC/caspase-1, beta-gal luminescence, 24 h; AID 2825, 2010; inhibition, % at 10 µM;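 active = inhibition of 50% or more; inactive = inhibition below 50%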
tim10-1 conf: growth inhibitors of tim10-1 mutant yeast, confirmation, single concentration, luminescence, S. cerevisiae. shares compounds with tim10-1 inh. S. cerevisiae tim10-1 ts strain growth, BacTiter-Glo, 24 h. inhibition, % at 20 µM. hit rate 56% among 7,400. AID 463213, 2010;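 active = inhibition of yeast growth at or above a set limit in either of two repeat tests at 20 µM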;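 also: tim10-1 mutant grown at permissive 25 °C to find synthetic lethal compounds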
Hits are given with their value; . = inactive; ? = inconclusive; / = not tested or not shown.

SMILES	tim10-1 inh	tim23-1 inh	SKKanGAS inh	TIM10 inh	PfHsp90 set2	NALP3 yeast inh	tim10-1 conf
Cc1cc(=O)[nH]c(N=N/C(=N/Nc2ccc(O)cc2)c2ccccc2)n1	49.7	.	.	.	.	.	38.1
CCN(CC)C(=O)CN1C(=O)C2(OCC(C)(C)CO2)c2ccccc21	.	.	/	.	.	.	/
Cc1nc2c(-c3ccccc3)cnn2c(N)c1-c1ccccc1	43	.	.	.	.	.	39
O=C(OCc1nc2ccccc2s1)C1CCN(S(=O)(=O)c2cccs2)CC1	48	.	.	.	.	.	.
O=C1C=C(NC(=O)Nc2ccc(Cl)c(Cl)c2)CCC1	43	.	?	.	.	.	46
Cn1nc(Cc2n[nH]c(=S)n2C)c2ccccc2c1=O	.	.	.	.	.	.	/
O=C(Nc1nnc(Cc2ccccc2)s1)c1cccs1	.	.	.	.	.	.	/
CSC1=C(C#N)C(c2ccccc2Cl)C2=C(N1)c1ccccc1C2=O (stereo not drawn)	45.8	.	.	.	.	.	.
O=S(=O)(Cc1ccccc1)N1CCc2ccccc21	.	.	.	.	/	.	/
Cc1cccc(C2=NNC(=O)C(c3ccc(Cl)cc3)C2)c1 (stereo not drawn)	60	.	.	.	.	.	45
N#C/C(=C\c1cccc([N+](=O)[O-])c1)C(=O)Nc1cccnc1	.	.	.	.	/	.	/
CCCNC(=O)c1c(CSc2ccc(Cl)cc2)noc1C(=O)NCc1ccccc1	.	.	.	.	.	.	/
COc1cc2c(cc1OC)C(c1ccc(Cl)cc1)=NCC2	.	.	.	.	.	.	/
Cn1c(=O)c([N+](=O)[O-])c(N2CCN(Cc3ccc4c(c3)OCO4)CC2)c2ccccc21	.	.	.	.	.	.	/
COc1ccc(OC)c(CNC(=O)C2CCC(=O)N2C(C)C)c1 (stereo not drawn)	.	.	.	.	.	.	/
CCCCCCN1C=C/C(=C\C=C(C#N)C#N)c2ccccc21	49	.	.	.	.	.	.
CSc1ccccc1OCc1cc(C(=O)N2CCSCC2)no1	.	.	.	.	.	.	/
O=C1CC(Sc2nnnn2-c2ccccc2)C(=O)N1c1cccc(Cl)c1 (stereo not drawn)	49.1	.	.	.	.	.	46.6
O=C(Nc1cccc2ccccc12)N1N=CCC1c1ccccc1 (stereo not drawn)	44	.	.	.	/	.	.
COc1ccc(OC)c2sc(N3CCN(C(=O)c4ccc5ncsc5c4)CC3)nc12	50.3	.	.	.	.	.	.
O=C(c1ccc(F)cc1)N1CCCCC(S(=O)(=O)c2ccccc2)C1=O (stereo not drawn)	.	.	.	.	.	.	/
Cc1ccc(S(=O)(=O)NCc2ccc(C(=O)N3CCc4ccccc4C3)cc2)cc1	47	.	.	.	.	.	.
CCOC(CNC(=O)CN1C(=O)COc2ccc(S(=O)(=O)N3CC(C)CC(C)C3)cc21)OCC (stereo not drawn)	.	.	.	.	.	.	/
CC(C)Cc1nc2oc3c(NCC4CCCO4)ncnc3c2c2c1CCC2 (stereo not drawn)	45	.	.	.	.	.	.
Cn1c(=O)n(C)c2cc([N+](=O)[O-])c(N3CCN(C(=O)c4cccc(Cl)c4)CC3)cc21	41	.	.	.	.	.	.
COC(=O)c1sc(NC(=O)/C=C/c2ccc(C)o2)nc1C	.	.	.	.	.	.	/
N#Cc1nc(COc2ccc(Cl)cc2Cl)oc1N1CCOCC1	41	.	.	.	.	.	.
C=C1CC[C@H](O)C/C1=C/C=C1\CCC[C@]2(C)[C@@H]([C@H](C)/C=C/[C@H](C)C(C)C)CC[C@@H]12	.	.	/	.	.	.	/
CCCc1ccc(-c2cc(C(=O)N/N=C/c3ccc([N+](=O)[O-])o3)c3ccccc3n2)cc1	44	.	96	.	.	.	49

High-throughput results from PubChem BioAssay.
